Screens deposited in PubChem BioAssay by National Center for Advancing Translational Sciences (NCATS).
SW480 rereplic – inducers of DNA re-replication in SW480 colon cancer cells; Potency, µM (series often up to 46.1 µM), inactives show top-dose re-replication activation, usual class: activators; actives 1.8% (n = 340,000); SW480 DNA re-replication, Hoechst DNA content imaging, 48 h; further: potency means the concentration at half of the fitted maximal effect; % of control where 0% means no effect; nearly all actives have a fitted effect of over 55% in size
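250 cells/well; 23 nL cpd via pin tool; 48 hr, 37 C, 5% CO2; Hoechst 40 min; imager read of total nuclear intensity, ex 405/em 500-530 nm.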
DT40 TDP1 no CPT – qHTS for Inhibitors of human tyrosyl-DNA phosphodiesterase 1 (TDP1): qHTS in cells in absence of CPT; DT40 Tdp1-/- hTDP1 cells, no CPT, ATP luminescence, 48 h; Potency, µM (series often up to 46.2 µM), inactives show at the highest dose activity change, negative = growth inhibition, hits mostly inhibitors; actives 15% (n = 420,000); further: potency means the concentration at half of the fitted maximal effect; on the % scale 0 is the no-effect control and ±100 the full control effect; nearly all actives have a fitted effect of over 55% in size
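Seeded 400 DT40-hTDP1 cells/well (vehicle DMSO, no 20 nM CPT); pinned compounds; ≥48 hr at 37 °C; CellTiter-Glo luminescence as viability measure.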
TDP1 cell CPT – DT40-hTDP1 cell growth loss with CPT; chicken DT40 Tdp1-/-;hTDP1 cells + 20 nM CPT, ATP luminescence, 48 h; Potency, µM (highest dose often 46.2 µM), for inactives: top-dose activity change, negative = growth inhibition, most hits filed as inhibitors; actives 12% (n = 420,000); AID 686979; further: potency means the concentration at half of the fitted maximal effect; on the % scale 0 is the no-effect control and ±100 the full control effect; nearly all actives have a fitted effect of over 55% in size
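Cell growth measured by CellTiter-Glo luminescence after a minimum 48 h, 37 C compound exposure with 20 nM CPT in Tdp1-knockout DT40 cells stably expressing hTDP1, seeded 400/well; qHTS titration format.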
Chronic BCR inh – chronic active BCR signaling inhibition | Potency, µM (series often up to 46.1 µM), for inactives: at the top dose activity change, negative = inhibition, hits mostly inhibitors | ABC-DLBCL IkBa-CBG/CBR reporter, luminescence ratio, 4 h | actives 0.05% (n = 340,000); active means well fitted inhibition curve with a large enough effect in the signal ratio, with a control signal flat, not every such curve was filed as active; inconclusive means small, poorly fitted or top-dose-only effect, or effect the other way, or a change in a side signal; the % refers to the signal ratio;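 further: potency means the concentration at half of the fitted maximal effect; plate controls were basal doxycycline-induced cells for no effect and cells given 10 µM MG132 for full effect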
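Cell line TMD8 (human ABC DLBCL), stably expressing tet-inducible CBG68-IkBa fusion and CBR; IMDM/0.5% FBS; cpd up to 46 uM; dox induction, 4 h, 37C/5% CO2; dual luminescence; green/red ratio; MG132 control.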
IL-1B inflam inh – blocks inflammasome-driven IL-1 beta release; activity change, % at 57.5 µM; THP-1 LPS/ATP IL-1B secretion, AlphaLISA, 16 h; active compounds read low; actives 4.7% (n = 360,000); in the data active means activity change below about -50%; inconclusive means mostly about -30% to -49%; further: on the % scale 0 is the no-effect control and ±100 the full control effect
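Secreted IL-1B measured by AlphaLISA bead assay after 16 h compound exposure of THP-1 cells; compounds (final up to 57.5 uM) added 1 h before LPS (250 ng/mL) and ATP (1.25 mM) stimulation; lower signal means less secretion.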
MCF10A rereplic – DNA re-replication induction in MCF 10a cells. MCF 10A DNA re-replication, Hoechst nuclear intensity, 48 h. Potency, µM (titrated, usually from 46.1 µM), without a hit: top-dose activity, positive = re-replication, usual class: activators. actives 2.9% (n = 350,000). AID 624296; further: potency means the concentration at half of the fitted maximal effect; % of control where 0% means no effect; nearly all actives have a fitted effect of over 50% in size
Starred values were filed as active, the others as inactive; ? = inconclusive; nt = not tested or not shown; [ ] = another dose, or the depositor's remark. Shown are actives, neighbours in structure and some others; about 19% of the full set was active somewhere. Unless noted, the call rests on the fitted dose curve; in most records, active means well fitted curve in the direction sought with a large enough effect; inconclusive means small, poorly fitted or top-dose-only effect, or another doubt; inactive means no such curve, though single readings can be large; an effect the other way counts as inactive or inconclusive.

SMILES	SW480 rereplic	DT40 TDP1 no CPT	TDP1 cell CPT	Chronic BCR inh	IL-1B inflam inh	MCF10A rereplic
CCn1c(=O)c(CCC(=O)N2CCOCC2)c(C)c2c(C)nn(-c3ccccc3)c21	-13%	21µM*	?	?	?	9%
COc1ccc(NC(=O)CN(c2cccc(C)c2C)S(=O)(=O)c2ccccc2)cc1OC	nt	?	23µM*	nt	nt	nt
O=C1NC(CCO)C(=O)NC1CCO (configuration not stated)	-13%	-4%	22%	nt	-3	-38%
O=S(=O)(c1ccc2ccccc2c1)N1CCN(C(=S)Nc2ccccc2F)CC1	3%	4%	-2%	0%	-3	15%
Cc1ccccc1N1CCN(C(=O)C2CCCCC2)CC1	0%	?	1%	-2%	-12	8%
CSc1nc(N2CCN(Cc3ccc4c(c3)OCO4)CC2)c2ccccc2n1	4%	?	?	-1%	28	?
C=C(C)COc1ccc2c(c1)CCC1C2CCC2(C)C(=O)C(=NO)CC12 (configuration not stated)	?	?	16µM*	nt	-99*	?
CC(=O)N1CCC(N(Cc2ccc(C)o2)C(=O)Nc2ccc(C)cc2)CC1	nt	-18%	2%	nt	nt	nt
Cc1ccc2nc(-c3ccc(N4C(=O)CC(N5CCN(CCO)CC5)C4=O)cc3)sc2c1 (configuration not stated)	19%	15µM*	?	?	?	-65%
O=C(Nc1cccc(Cl)c1Cl)C1CCCO1 (configuration not stated)	-31%[1.84 µM]	-13%	-9%	1%	-18	?
Oc1ccc(/C=N/Nc2ccc(Cl)nn2)c(O)c1O	5%	21µM*	?	?	11	3%
Cc1cc(C)n(C(=O)/C(C#N)=N/Nc2cc(Cl)cc(Cl)c2)n1	-3%	2.6µM*	3.3µM*	23%	-28	?
COc1ccc(N2CCN(C(=O)C3CCN(S(=O)(=O)c4ccccc4)CC3)CC2)cc1	-4%	?	-25%	0%	-28	-30%
Cc1nc(NC(=O)C(C)(C)C)sc1-c1nc(N)sc1-n1cc(-c2ccccc2)nn1	nt	-23%	-1%	nt	16	nt
CC(=O)c1ccc(NC(=O)C(Cc2ccccc2)NS(=O)(=O)c2ccc3c(c2)CCC(=O)N3)cc1 (configuration not stated)	nt	0%	-5%	nt	nt	nt
NC(COCc1ccccc1)c1csc(Nc2ccccn2)n1 (configuration not stated)	nt	?	26µM*	nt	-4	nt
C=CCN(CC=C)C(=O)C(=O)c1ccn(-c2c(C)csc2C(=O)OC)c1	-2%	?	-18%	0%	21	2%
O=C(NN=C1CCCCCC1)NC1CCCCC1	?	-11%	14%	3%	33	1%
CC(=O)N1CCC[C@@]2(CCN(Cc3ccc(C#N)cc3)C2)C1	nt	-16%	2%	nt	nt	nt
Cc1ccc(NC(=O)Cn2c(=O)n(CCCCC(=O)NCc3ccccc3Cl)c(=O)c3ccccc32)cc1	nt	23µM*	?	nt	nt	nt
Cc1c(Cl)cccc1NC(=O)Nc1nnc(N(C)Cc2ccccc2)s1	nt	-27%	?	nt	nt	nt
O=C(NCCN1CCN(c2ccccc2)CC1)Nc1ccc(Cl)cc1	-5%	-26%	-5%	?	?	14%
